The record followed here is PubChem BioAssay (NCI).

Among the test systems are NCI-H23 lung; NCI-H226 lung; NCI-H322M lung; HOP-62 NSCLC; NCI-H460 lung; HOP-92 NSCLC; NCI-H522 lung; A549/ATCC NSCLC; 786-0 renal; COLO 205 colon; DU-145 prostate; K-562 leukemia; MALME-3M melanoma; RXF 393 renal; SF-268 CNS; SF-295 CNS; SF-539 CNS; UACC-257 melanoma; M14 melanoma; MDA-MB-231 breast.
Assay in all cases: NCI-60 one-dose screen, 48 h (100 = growth as untreated, 0 = no growth, -100 = all killed)
Details in all cases: 10 µM unless noted

About 83,000 compounds went through this panel and 20% of them were active in at least one assay; those are over-represented in the sample as a whole.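 Assay: single dose, 48 h. Readout: percent growth (0 = no net growth; negative = cell death). Active: <10.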 Values without a mark were called inactive. Active and inactive are the calls of the source.

With `Nc1c(C(=O)Nc2ccccc2Cl)sc2nc3c(cc12)CCCCCC3`, the growth in the assay with NCI-H23 lung is 72.4%; in the assay with NCI-H226 lung, 31%; in the assay with NCI-H322M lung, 49.2%; with HOP-62 NSCLC, 27%; in the assay on NCI-H460 lung it was 30.8%; with HOP-92 NSCLC it was 39.4%. Besides, the growth was 58% with NCI-H522 lung; 29% in the assay with A549/ATCC NSCLC; -55.3% (active) in the assay on 786-0 renal; 33.8% with COLO 205 colon; 56.3% with DU-145 prostate; 23.3% with K-562 leukemia. In addition, the growth is -13.3% (active) with MALME-3M melanoma; -34.6% (active) in the assay with RXF 393 renal; 38.4% with SF-268 CNS; 36.6% in the assay on SF-295 CNS; 14.3% in the assay on SF-539 CNS; 58.4% in the assay on UACC-257 melanoma. In addition, the growth in the assay with M14 melanoma was 34.5%.

`CCN(CC)CCCNc1cccc2c(SCc3ccccc3)ccnc12`: the growth in the assay on NCI-H23 lung was 69.3%; in the assay on NCI-H226 lung, 89.8%; in the assay with NCI-H322M lung, 41.6%; in the assay on HOP-62 NSCLC, 94.8%; in the assay on NCI-H460 lung it was 72%; in the assay on HOP-92 NSCLC, 26.2%. Moreover, the growth in the assay on NCI-H522 lung was 52%; in the assay on A549/ATCC NSCLC it was 63.7%; in the assay with 786-0 renal, 72.7%; with COLO 205 colon it was 106%; in the assay with DU-145 prostate it was -22.8% (active); in the assay with K-562 leukemia it was -63% (active). In addition, the growth with MALME-3M melanoma is -84.3% (active); with RXF 393 renal, 88.4%; in the assay with SF-268 CNS, 23.9%; with SF-295 CNS, 61%; in the assay with SF-539 CNS it was 81.4%; in the assay with UACC-257 melanoma it was 88.1%. In addition, the growth in the assay with M14 melanoma is -47.4% (active).

Turning to `CCCCCCCCCCCCS(=O)CC(C)O` (stereo unspecified), the growth with NCI-H23 lung is 115%; in the assay on NCI-H226 lung, 110%; with NCI-H322M lung it was 119%; in the assay on HOP-62 NSCLC, 96.1%; in the assay on NCI-H460 lung it was 111%; in the assay on HOP-92 NSCLC, 90.2%. Besides, the growth was 95.3% in the assay on NCI-H522 lung; 93% with A549/ATCC NSCLC; 102% in the assay on 786-0 renal; 110% with COLO 205 colon; 126% with DU-145 prostate; 103% in the assay on K-562 leukemia. In addition, the growth was 116% in the assay on MALME-3M melanoma; 104% in the assay on MDA-MB-231 breast; 139% in the assay with SF-268 CNS; 100% in the assay with SF-295 CNS; 97.2% in the assay with SF-539 CNS; 94.7% with UACC-257 melanoma. Also, the growth in the assay on M14 melanoma is 107%.

Regarding `CC/C(=C(\c1ccccc1)c1ccc(OCCNC)cc1)c1ccccc1`, the growth in the assay on NCI-H23 lung was -90.5% (active); in the assay on NCI-H226 lung, -84.1% (active); with NCI-H322M lung, -99.5% (active); in the assay with HOP-62 NSCLC, -64.2% (active); with NCI-H460 lung, -71.3% (active); with HOP-92 NSCLC it was -85.6% (active). In addition, the growth in the assay on NCI-H522 lung was -74.9% (active); with A549/ATCC NSCLC, -39.2% (active); in the assay with 786-0 renal, -92.7% (active); with COLO 205 colon, -85.5% (active); in the assay with DU-145 prostate it was -66.8% (active); in the assay with K-562 leukemia, -5.96% (active). In addition, the growth in the assay with MALME-3M melanoma was -92.9% (active); in the assay with RXF 393 renal, -97.6% (active); with SF-268 CNS, 1.29% (active); in the assay with SF-295 CNS, -99.3% (active); with SF-539 CNS, -98% (active); in the assay with UACC-257 melanoma, -68.4% (active). Moreover, the growth in the assay on M14 melanoma is -89.7% (active).

Regarding `CCOC(=O)N1CCN(c2nc(Nc3cc(C)[nH]n3)c3ccccc3n2)CC1`, the growth in the assay on NCI-H23 lung is 65.8%; in the assay on NCI-H226 lung, 34.8%; with NCI-H322M lung, 88.5%; in the assay with HOP-62 NSCLC, 49.6%; in the assay with NCI-H460 lung, 23.1%; with HOP-92 NSCLC, 31.3%. In addition, the growth with NCI-H522 lung is 10.4%; in the assay with A549/ATCC NSCLC it was 34.4%; in the assay on 786-0 renal, 44%; in the assay on COLO 205 colon, 14%; in the assay with DU-145 prostate, 47.5%; in the assay with K-562 leukemia, 17.4%. For the same compound, the growth in the assay with MALME-3M melanoma is 77.6%; in the assay on MDA-MB-231 breast, 63.7%; in the assay with SF-268 CNS, 42.6%; with SF-295 CNS it was 36.5%; with SF-539 CNS, 46.8%; with UACC-257 melanoma, 65.7%. Moreover, the growth in the assay on M14 melanoma was 61.6%.

For `Cc1cc(Nc2nc(-c3cccnc3)nc3ccccc23)n[nH]1`, the growth is 65.2% with NCI-H23 lung; 43.9% with NCI-H226 lung; 81.3% with NCI-H322M lung; 64.1% with HOP-62 NSCLC; 41.9% with NCI-H460 lung; 55.3% with HOP-92 NSCLC. For the same compound, the growth in the assay with NCI-H522 lung was 43.7%; in the assay with A549/ATCC NSCLC it was 19%; in the assay on 786-0 renal, 55%; with COLO 205 colon it was -10.2% (active); with DU-145 prostate it was 74.3%; with K-562 leukemia it was 48.1%. Also, the growth was 99.1% with MALME-3M melanoma; 95.7% with MDA-MB-231 breast; 58.1% in the assay on SF-268 CNS; 53.3% in the assay on SF-295 CNS; 34.7% in the assay with SF-539 CNS; 59.7% in the assay on UACC-257 melanoma. Besides, the growth with M14 melanoma is 72.5%.

`CCCCCCCCCCCCN1CCCC(C)C1` (stereo unspecified): the growth in the assay with NCI-H23 lung is 80.3%; with NCI-H226 lung, 85.3%; in the assay with NCI-H322M lung, 87.2%; in the assay on HOP-62 NSCLC, 89.1%; in the assay on NCI-H460 lung, 106%; in the assay with HOP-92 NSCLC it was 73%. The growth with NCI-H522 lung is 69.3%; in the assay with A549/ATCC NSCLC, 91.4%; in the assay on 786-0 renal, 85.9%; with COLO 205 colon, 82.2%; in the assay with DU-145 prostate, 95.2%; in the assay with K-562 leukemia it was 19.2%. Moreover, the growth in the assay with MALME-3M melanoma is 107%; in the assay on MDA-MB-231 breast, 55.8%; in the assay with SF-268 CNS, 89.7%; with SF-539 CNS, 86.4%; with UACC-257 melanoma, 88.3%; in the assay on M14 melanoma, 82.7%.

For `Cc1ccc(C2CC3c4ccccc4C2C2CCCCN32)cc1` (stereo unspecified), the growth was 93.6% with NCI-H23 lung; 95.9% with NCI-H226 lung; 84.1% in the assay on NCI-H322M lung; 98.6% in the assay with HOP-62 NSCLC; 104% in the assay on NCI-H460 lung; 85.4% in the assay with HOP-92 NSCLC. The growth was 72.6% in the assay on NCI-H522 lung; 89.9% with A549/ATCC NSCLC; 92.7% in the assay on 786-0 renal; 74% with COLO 205 colon; 108% in the assay with DU-145 prostate; 72% in the assay on K-562 leukemia. The growth was 85.6% in the assay with MALME-3M melanoma; 109% in the assay on MDA-MB-231 breast; 90.1% in the assay with SF-268 CNS; 78.4% in the assay with SF-295 CNS; 91.4% with SF-539 CNS; 59.9% with UACC-257 melanoma. Also, the growth in the assay with M14 melanoma is 94.5%.
